The text below walks through data of PubChem BioAssay (NCI).

Some test systems named below: SK-MEL-2 melanoma; EKVX NSCLC; SN12C renal; UO-31 renal; TK-10 renal; ACHN renal; CAKI-1 renal; A498 renal; CCRF-CEM leukemia; MOLT-4 leukemia.
Holding throughout (experiment): NCI-60 one-dose screen, 48 h (100 = growth as untreated, 0 = no growth, -100 = all killed)
Conditions in all cases: 10 µM unless noted

About 83,000 compounds went through this panel and 20% of them were active in at least one assay; those are over-represented in the sample as a whole.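 For each line, cells grew in 96-well plates with the test compound present at a single concentration for 48 hours.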 Values without a mark were called inactive. Calls of active or inactive are those of the source. The calls were made as follows: active = growth percent below 10; inactive = the rest.

Take `C=C[C@@H]1C[C@H](O)Cc2cc(F)ccc2N1`: the growth was 123% in the experiment on SK-MEL-2 melanoma; 89.3% in the experiment on EKVX NSCLC; 101% in the experiment on SN12C renal; 103% with UO-31 renal; 97.7% in the experiment on TK-10 renal; 104% in the experiment on ACHN renal. For the same molecule, the growth is 92.3% with CAKI-1 renal, 93.8% in the experiment on A498 renal, -66% (active) in the experiment with CCRF-CEM leukemia and -34.3% (active) with MOLT-4 leukemia.

With `C=COC(=O)CCCCCCCCC`, the growth with SK-MEL-2 melanoma was 108%; in the experiment on EKVX NSCLC, 94.1%; in the experiment on SN12C renal it was 106%; in the experiment with UO-31 renal, 85.7%; in the experiment on TK-10 renal, 109%; with ACHN renal, 104%. The growth was 92.8% in the experiment with CAKI-1 renal and 96.4% with A498 renal.

For the molecule `O=[N+]([O-])c1cc(S(=O)(=O)Oc2ccccc2)ccc1Cl`, the growth in the experiment with SK-MEL-2 melanoma is 87.5%; in the experiment on EKVX NSCLC, 65%; in the experiment with SN12C renal it was 29.6%; with UO-31 renal, -87.7% (active); with TK-10 renal, 52.3%; with ACHN renal, 37.6%. For the same molecule, the growth in the experiment on CAKI-1 renal was -89.4% (active); in the experiment with A498 renal, 96.7%; in the experiment with CCRF-CEM leukemia it was -22.1% (active); in the experiment with MOLT-4 leukemia, 19.4%.

For the molecule `COc1ccc(S(=O)(=O)NCCCNc2nccc(-n3ccc4cccnc43)n2)cc1`, the growth is 106% in the experiment on SK-MEL-2 melanoma; 87.5% in the experiment on EKVX NSCLC; 90.9% with SN12C renal; 97.5% with UO-31 renal; 105% in the experiment with TK-10 renal; 94.6% in the experiment on ACHN renal. The growth in the experiment on CAKI-1 renal was 69.6%; in the experiment with A498 renal, 87.5%; with CCRF-CEM leukemia, 90%; with MOLT-4 leukemia, 77.2%.

Take `Cc1ccc(CSC(=N)N)cc1C`: the growth was 125% in the experiment on SK-MEL-2 melanoma; 100% in the experiment with EKVX NSCLC; 104% in the experiment with SN12C renal; 87.7% in the experiment on UO-31 renal; 102% in the experiment on TK-10 renal; 107% in the experiment on ACHN renal. The growth is 93.4% in the experiment with CAKI-1 renal and 103% in the experiment with A498 renal.

As for `Cc1cc(N/N=C/c2nc(-c3ccc(Br)cc3)oc2C)c2cc(Br)ccc2n1`, the growth in the experiment on SK-MEL-2 melanoma was 99%; in the experiment with EKVX NSCLC it was 90.9%; with SN12C renal it was 26.8%; in the experiment with UO-31 renal, 58.7%; in the experiment on TK-10 renal it was 82%; in the experiment on ACHN renal it was 64.9%. The growth in the experiment on CAKI-1 renal was 88.3%; in the experiment on A498 renal, 85.7%; in the experiment on CCRF-CEM leukemia, -4.62% (active); with MOLT-4 leukemia, 7.29% (active).

With `Cc1ccc(S(=O)(=O)NCCCNc2cc(-c3cn(C(C)(C)C)nc3-c3cccc(O)c3)ccn2)cc1`, the growth in the experiment with SK-MEL-2 melanoma is 70.4%; with EKVX NSCLC, 61%; in the experiment on SN12C renal, 64.6%; with UO-31 renal, 73.2%; in the experiment on TK-10 renal, 107%; in the experiment on ACHN renal, 62.4%. Besides, the growth in the experiment on CAKI-1 renal is 59.7%; in the experiment on A498 renal, 85.1%; in the experiment on CCRF-CEM leukemia, 52.4%; in the experiment with MOLT-4 leukemia, 49.1%.

On to `O=C(c1ccccc1)c1c(/C=C/c2ccccc2)c2ccccc2[nH]c1=O`, for which the growth was 92.6% in the experiment on SK-MEL-2 melanoma; 98.2% in the experiment with EKVX NSCLC; 92.7% in the experiment with SN12C renal; 73.6% with UO-31 renal; 97.8% in the experiment with TK-10 renal; 93.5% in the experiment on ACHN renal. Moreover, the growth is 91.8% with CAKI-1 renal, 97.6% in the experiment on A498 renal, 87.6% in the experiment with CCRF-CEM leukemia and 84.1% with MOLT-4 leukemia.

On to `Cc1ccc2ccccc2c1C[n+]1ccccc1`, for which the growth is 111% with SK-MEL-2 melanoma; 58.2% in the experiment with EKVX NSCLC; 98.4% in the experiment with SN12C renal; 84% in the experiment with UO-31 renal; 88.4% in the experiment on TK-10 renal; 106% with ACHN renal. Also, the growth with CAKI-1 renal was 92.8%; in the experiment with A498 renal, 79.3%.

Regarding `Cc1cc(N/N=C/c2nc(-c3ccccc3)oc2C)c2cc(Br)ccc2n1`, the growth in the experiment with SK-MEL-2 melanoma is 106%; in the experiment on EKVX NSCLC, 107%; with SN12C renal, 32.3%; with UO-31 renal, 78.1%; in the experiment on TK-10 renal it was 101%; in the experiment on ACHN renal, 89.9%. The growth in the experiment with CAKI-1 renal was 80%; in the experiment on A498 renal, 66.1%; in the experiment with CCRF-CEM leukemia, 27.7%; with MOLT-4 leukemia it was 50.5%.

For `OCCCCCCNc1ncnc2cc(Cl)ccc12`, the growth in the experiment on SK-MEL-2 melanoma was 100%; in the experiment on EKVX NSCLC, 105%; in the experiment on SN12C renal it was 99.9%; in the experiment on UO-31 renal, 69.7%; in the experiment on TK-10 renal it was 94.1%; in the experiment with ACHN renal, 102%. In addition, the growth with CAKI-1 renal is 90.3%; in the experiment with A498 renal it was 104%; in the experiment with CCRF-CEM leukemia, 78.2%; in the experiment on MOLT-4 leukemia, 84.5%.

As for `COc1ccc(-c2nc(/C=N/Nc3cc(C)nc4ccc(Br)cc34)c(C)o2)cc1`, the growth with SK-MEL-2 melanoma was 104%; in the experiment on EKVX NSCLC it was -8.99% (active); in the experiment with SN12C renal, -89.2% (active); in the experiment on UO-31 renal, -99.1% (active); in the experiment on TK-10 renal, -51.8% (active); in the experiment with ACHN renal it was -100% (active). Moreover, the growth with CAKI-1 renal was -91.2% (active); in the experiment on A498 renal, 58.5%; in the experiment on CCRF-CEM leukemia it was -50.4% (active); in the experiment with MOLT-4 leukemia, -53.3% (active).

As for `CC(NNC(C)c1ccccc1)c1ccccc1` (centres undefined), the growth in the experiment on SK-MEL-2 melanoma is 110%; with EKVX NSCLC, 97.2%; in the experiment with SN12C renal it was 116%; in the experiment on UO-31 renal it was 93.1%; in the experiment with TK-10 renal, 105%; with ACHN renal, 108%. Besides, the growth was 89% in the experiment on CAKI-1 renal, 97.9% with A498 renal, 118% in the experiment with CCRF-CEM leukemia and 113% in the experiment with MOLT-4 leukemia.

Take `COc1cccc(CC(C)=C(c2ccc(OCCN3CCCCC3)cc2)c2ccc(OCCN3CCCCC3)cc2)c1`: the growth with SK-MEL-2 melanoma was -65.4% (active); in the experiment with EKVX NSCLC, 18%; in the experiment on SN12C renal it was -42.3% (active); with UO-31 renal, -92.2% (active); with TK-10 renal, 32.5%; in the experiment with ACHN renal it was -88.4% (active). The growth in the experiment on CAKI-1 renal was -46.8% (active); in the experiment with A498 renal it was 8.39% (active); in the experiment on CCRF-CEM leukemia it was -31.8% (active); with MOLT-4 leukemia, -34.3% (active).
